Source: PubChem BioAssay
PLK1 PBD inh = PLK1 (human) polo-box domain binding inhibition | P53350 | Plk1 PBD binding of FITC phosphopeptide, fluorescence polarization | Potency, µM, usual class: inhibitors | actives 2.8% (n = 360,000) | AID 720504; note: series mostly up to about 57 µM; nearly all actives have a fitted effect of over 65% in size
mIDH1 inhibitor = blocks human mutant IDH1 R132H enzyme. O75874. IDH1-R132H enzyme, NADPH consumption, diaphorase/resazurin fluorescence. Potency, µM (series often up to 76.6 µM), actives largely listed as inhibitors. actives 0.093% (n = 390,000). AID 602179; note: nearly all actives have a fitted effect of over 65% in size
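IDH1-R132H (0.5 ug/mL dispensed) in pH 7.5 Tris buffer was preincubated 30 min with compound, then given a substrate mix of 0.016 mM NADPH and 2 mM alpha-KG for 80 min at room temperature; remaining NADPH was read by diaphorase/resazurin fluorescence.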
TrxR1 substrate = substrates of rat thioredoxin reductase 1; O89049; purified TrxR1 substrate turnover, NADPH consumption readout; Potency, µM (series often up to 114 µM); AID 588456; actives 0.01% (n = 390,000); note: nearly all actives have a fitted effect of over 50% in size
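Rat TrxR1, dispensed at 90 nM, was prereduced with 400 uM NADPH (final) for 5 min at ~22 deg C, then incubated with compound 15 min before 400 uM selenite. A first-read NADPH fluorescence drop versus no-compound background flagged substrates.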
rTrxR1 inhibitor = inhibitors of rat thioredoxin reductase 1; recombinant rTrxR1, NADPH fluorescence consumption, selenite substrate; Potency, µM (series often up to 114 µM), usual class: inhibitors; AID 588453; actives 1% (n = 390,000); O89049; note: nearly all actives have a fitted effect of over 65% in size
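Rat TrxR1 (90 nM in the dispensed reagent) was pre-reduced with 400 uM NADPH for 5 min at room temperature, then incubated with compound for 15 min. After 400 uM selenite was added, NADPH fluorescence (Ex 340/Em 450 nm) was followed for 8 min.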
VDR inh = blocks the human vitamin D receptor. VDR-SRC2-3 peptide fluorescence polarization, 2 h. Potency, µM, usual class: inhibitors. actives 0.93% (n = 400,000). AID 504847
Target sequence (P11473 whole entry, looked up): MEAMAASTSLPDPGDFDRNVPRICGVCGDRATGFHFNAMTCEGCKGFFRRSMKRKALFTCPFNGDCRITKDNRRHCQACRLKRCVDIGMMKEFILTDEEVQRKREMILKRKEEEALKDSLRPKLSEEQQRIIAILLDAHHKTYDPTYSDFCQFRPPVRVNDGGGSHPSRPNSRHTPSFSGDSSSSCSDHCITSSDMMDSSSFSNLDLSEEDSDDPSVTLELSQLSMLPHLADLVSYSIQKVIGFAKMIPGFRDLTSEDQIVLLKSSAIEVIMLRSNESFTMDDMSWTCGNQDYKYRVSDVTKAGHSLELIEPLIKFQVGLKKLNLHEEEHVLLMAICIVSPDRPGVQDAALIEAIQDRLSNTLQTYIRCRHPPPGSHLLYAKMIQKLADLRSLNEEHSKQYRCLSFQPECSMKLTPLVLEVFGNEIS
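Fluorescence polarization assay measuring small-molecule disruption of VDR binding to the coregulator peptide SRC2-3. Compounds were pin-transferred (23 nl) into the reagent mix and incubated 2 h at room temperature before reading.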
Sfp inh = inhibitors of Bacillus subtilis Sfp phosphopantetheinyl transferase; Potency, µM, actives largely listed as inhibitors; Biochemical Sfp PPTase activity, qHTS; actives 3.5% (n = 310,000); Q9F4F7;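 note: the enzyme is Sfp with the accession as filed and its product quenches rhodamine fluorescence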
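With Hepes-Na pH 7.6 buffer containing 10 mM MgCl2, Sfp (15 nM) modified BHQ-2-YbbR (12.5 uM) using rhodamine-CoA (5 uM). Two reads 30 minutes apart at 525/598 nm yielded each well's rate.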
Resorufin autofl = interferes with resorufin fluorescence in IDH1 counter-screen. shares compounds with mIDH1 inhibitor. Resorufin detection reagent fluorescence interference, cell-free. inhibition of signal, % at 51.2 µM. 750 tested, under 10 active. AID 623980
IDH1 WT = inhibits human wild-type IDH1, mutant selectivity check; shares compounds with mIDH1 inhibitor; WT IDH1 enzyme, NADPH diaphorase/resazurin fluorescence; Potency, µM (highest dose often 115 µM), usual class: inhibitors; actives 9% (n = 750); AID 623995; note: nearly all actives have a fitted effect of over 55% in size
mIDH1 confirm = inhibits human mutant IDH1 enzyme in cherrypick confirmation. IDH1 R132H enzyme, NADPH diaphorase/resazurin fluorescence. actives 83% (n = 750). shares compounds with mIDH1 inhibitor. AID 624002. Potency, µM (doses to about 76.6 µM), actives largely listed as inhibitors; note: nearly all actives have a fitted effect of over 50% in size
Hits are given with their value; n = inactive; u = inconclusive; x = not tested or not shown; [ ] = dose if it differs, or a comment. Hits are enriched below; roughly 5.2% of the tested compounds scored in any of these assays. Calls come from the whole dose curve; as a rule, active = well fitted curve in the direction sought with a large enough effect; inconclusive = small, poorly fitted or top-dose-only effect, or another doubt; inactive = no such curve, though single readings can be large; an effect the other way counts as inactive or inconclusive.

SMILES	PLK1 PBD inh	mIDH1 inhibitor	TrxR1 substrate	rTrxR1 inhibitor	VDR inh	Sfp inh	Resorufin autofl	IDH1 WT	mIDH1 confirm
Cc1ccc(-c2n[nH]c3c2C(c2ccccc2Cl)N(c2ccc(C(=O)O)cc2)C3=O)cc1 (stereo not drawn)	x	11.2µM	n	n	n	x	n	35.5µM	7.08µM
C=CC[n+]1cccc2cc(Br)ccc21	x	x	n	n	x	x	x	x	x
O=C(/C=C/c1cccs1)Nc1scc(-c2ccccc2)c1C(=O)O	u	u	n	n	n	31.6µM	n	35.5µM	35.5µM
COc1ccc(C2c3c(-c4ccccc4)n[nH]c3C(=O)N2c2ccc(C(=O)O)cc2)cc1 (stereo not drawn)	n	52.1µM	n	n	n	n	n	u	44.7µM
CSC1=NC(=O)/C(=C/c2ccc(SC)cc2)S1	n	35µM	n	n	n	n	n	71µM	40µM
COCCNC(=O)CCn1c(=O)c2cc(OC)c(OC)cc2n(CC(=O)Nc2ccccc2C)c1=O	x	n	n	n	n	x	x	x	x
CCOc1cc(C(=S)N2CCCC2)ccc1OCc1ccccc1	n	n	n	n	n	n	x	x	x
CC(=O)c1ccc(Nc2nc(C)cc(C)n2)cc1	n	n	n	n	n	n	x	x	x
C#Cc1ccc2c(c1)C(=O)N(C)Cc1c(C(=O)OCCCOC(=O)c3ncn4c3CN(C)C(=O)c3cc(C#C)ccc3-4)ncn1-2	x	x	x	x	n	n	x	x	x
Cc1ccc(C(=O)C(OC(=O)CNC(=O)COc2ccccc2C)c2ccccc2)cc1 (stereo not drawn)	x	x	n[0.0914 µM]	n	n	x	x	x	x
CCOc1nc(C#N)nc(N(c2ccccc2)c2ccccc2)n1	x	x	n	n	n	x	x	x	x
CCO[C@H]1OC(C(=O)O)=C[C@@H](c2ccccc2)[C@@H]1CCCO	n	n	n	n	n	x	x	x	x
Cc1ccc(N2C(=O)CCSC23C(=O)N(Cc2ccccc2)c2ccccc23)cc1 (stereo not drawn)	x	u	n	n	n	x	n	n	45µM
Cc1ccc(N2C(=O)CCSC23C(=O)N(Cc2ccccc2)c2ccccc23)cc1F (stereo not drawn)	x	22µM	n	n	n	x	n	n	25µM
CCCCNc1c(-c2ccc(-c3ccc(OC)cc3)c(OC)c2)nc2ccccn12	n	n	n	n	n	x	x	x	x
O=C(O)c1ccc(N2C(=O)c3[nH]nc(-c4ccccc4)c3C2c2cccc(F)c2)cc1 (stereo not drawn)	x	u	n	n	u	x	n	n	31.6µM
COc1ccc(N(C(=O)/C=C\C(=O)Nc2ccc(Cl)cc2)C(C(=O)NCc2ccco2)c2ccc(C)cc2)cc1 (stereo not drawn)	x	u	n	n	n	x	n	n	n
O=C(NCc1ccco1)C12CC3CC(CC(C3)C1)C2	n	n	n	n	n	n	x	x	x
CCN1/C(=C2/OC(=S)N(C)C2=O)Sc2ccccc21	n	n	n	n	n	n	x	x	x
CC(=O)N1CCc2c(sc3c2c(=O)n(-c2cccc(Cl)c2C)c(=O)n3Cc2ccccc2C)C1	x	u	n	n	n	x	n	40µM	28µM
Cc1onc(-c2c(F)cccc2Cl)c1C(=O)Nc1cc(S(=O)(=O)N2CCCCC2)ccc1O	n	52µM	n	n	n	x	n	n	35µM
CC[C@H](C)[C@H](NC(=O)[C@H](CCC(=O)O)NC(=O)[C@@H](N)CO)C(=O)N[C@@H](CCC(N)=O)C(=O)N[C@@H](CC(C)C)C(=O)N[C@@H](CCSC)C(=O)N[C@@H](Cc1cnc[nH]1)C(=O)N[C@@H](CC(N)=O)C(=O)N[C@@H](CC(C)C)C(=O)NCC(=O)N[C@@H](CCCCN)C(=O)N[C@@H](Cc1cnc[nH]1)C(=O)N[C@@H](CC(C)C)C(=O)N[C@@H](CC(N)=O)C(=O)N[C@@H](CO)C(=O)N[C@@H](CCSC)C(=O)N[C@@H](CCC(=O)O)C(=O)N[C@@H](CCCNC(=N)N)C(=O)N[C@H](C(=O)N[C@@H](CCC(=O)O)C(=O)N[C@@H](Cc1c[nH]c2ccccc12)C(=O)N[C@@H](CC(C)C)C(=O)N[C@@H](CCCNC(=N)N)C(=O)N[C@@H](CCCCN)C(=O)N[C@@H](CCCCN)C(=O)N[C@@H](CC(C)C)C(=O)N[C@@H](CCC(N)=O)C(=O)N[C@@H](CC(=O)O)C(=O)N[C@H](C(=O)N[C@@H](Cc1cnc[nH]1)C(=O)N[C@@H](CC(N)=O)C(=O)N[C@@H](Cc1ccccc1)C(=O)O)C(C)C)C(C)C	x	x	x	x	n	n	x	x	x
